TSHR antagonist: Antagonists of the Thyroid Stimulating Hormone Receptor: HTS campaign. AID 504810, 2011. activity change, negative = inhibition, % at 11.5 µM. Thyrotropin receptor (Homo sapiens), P16473. TSHR-expressing cells, TSH-stimulated cAMP HTRF, 2 h; active compounds read low. 330,000 compounds, 0.2% hits;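 active means activity change below a set negative limit, meaning inhibition stronger than a set level, cut at about -70% in these data; inconclusive means activity change between two set negative limits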; further: on the % scale 0 is the no-effect control and ±100 the full control effect
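TSHR-expressing cells were treated with compounds, then stimulated with TSH at EC80 (4nM final) for 2 hours at 37 deg C. Cellular cAMP was measured by HTRF competition between lysate cAMP and cAMP-d2 for a cryptate-labelled anti-cAMP antibody.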
B2AR arrestin: qHTS assay of beta-arrestin-biased ligands of beta2-adrenergic receptor; AID 492947, 2010; beta-arrestin recruitment to beta2AR, cell-based reporter; 330,000 compounds, 0.02% hits; Potency, µM (highest dose often 46.1 µM), for the others: at the top dose activation, most hits filed as activators; Beta-2 adrenergic receptor (Homo sapiens), P07550; active means well fitted activation curve with a large enough effect; inconclusive means small, poorly fitted or top-dose-only effect;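 further: potency means the concentration at half of the fitted maximal effect; 0% = DMSO controls and full agonism = EC100 isoproterenol or metaproterenol; nearly all actives have a fitted effect of over 65% in size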
Target sequence (P07550 whole entry, looked up): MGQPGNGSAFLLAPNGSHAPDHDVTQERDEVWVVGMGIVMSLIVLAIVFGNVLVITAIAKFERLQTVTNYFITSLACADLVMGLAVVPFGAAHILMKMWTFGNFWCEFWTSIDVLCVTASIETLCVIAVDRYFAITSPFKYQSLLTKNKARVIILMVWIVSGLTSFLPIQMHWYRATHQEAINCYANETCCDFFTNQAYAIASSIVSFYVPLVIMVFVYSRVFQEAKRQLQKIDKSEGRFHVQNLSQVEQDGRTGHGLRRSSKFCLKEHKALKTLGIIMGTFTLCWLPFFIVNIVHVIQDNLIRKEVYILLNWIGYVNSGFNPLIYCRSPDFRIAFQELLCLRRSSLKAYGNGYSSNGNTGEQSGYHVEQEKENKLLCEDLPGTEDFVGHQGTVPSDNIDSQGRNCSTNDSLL
DRD3 antagonist: qHTS of D3 Dopamine Receptor Antagonist: qHTS; D(3) dopamine receptor (Homo sapiens), P35462; max response, negative = inhibition, %; 360,000 compounds, 2.5% hits; AID 652054, 2013; D3R cells, DiscoveRx beta-arrestin luminescence, antagonist mode; active compounds read low; in the data active means max response below about -50%; inconclusive means no clear call, values can overlap the other calls; further: on the % scale 0 is the no-effect control and ±100 the full control effect
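Cells plated overnight at 1500 cells/well, then exposed to library compounds with dopamine controls for 90 minutes at 37 degrees C. DiscoveRx reagent added for 30–60 minutes at room temperature; luminescence read, quantitative HTS format.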
DRD3 agonist: qHTS of D3 Dopamine Receptor Agonist: qHTS. max activation, %. D(3) dopamine receptor (Homo sapiens), P35462. 410,000 compounds, 0.58% hits. AID 652048, 2013. D3R DiscoveRx beta-arrestin cells, luminescence, 90 min; in the data active means max activation above about 30%; further: 0% is about no effect
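Cells at 1500/well, incubated overnight, then treated with pinned compounds (dopamine as control) for 90 min at 37 degrees C. DiscoveRx reagent added for 30 - 60 minutes at room temperature; luminescence read.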
* = called active by the depositor; ? = inconclusive; nt = no result shown. Shown are actives, neighbours in structure and some others; about 2.9% of the full set was active somewhere.

SMILES	TSHR antagonist	B2AR arrestin	DRD3 antagonist	DRD3 agonist
CN1CCOc2ccc(S(=O)(=O)N3CCN(S(=O)(=O)c4c(F)cccc4F)CC3)cc21	-3.7	-0.3%	nt	nt
COc1ccc(CN2CCC(N(CCc3ccccc3)Cc3ccccc3)CC2)c(OC)c1	6.0	3.1%	-61.6*	-11.9
CCOc1ccccc1CNC(=O)C1CCN(S(=O)(=O)c2c(C)noc2/C=C/c2ccccc2F)CC1	nt	nt	nt	0.5
COc1cc2c(cc1O)C(Cc1ccc(O)cc1)NCC2 (stereo not given)	4.4	-1.3%	-106.9*	-69.5
O=C1CSC(c2cccc([N+](=O)[O-])c2)N1CCN1CCCCC1 (stereo not given)	-10.1	0.5%	?	0.1
O=C(c1cnn2c(C(F)F)cc(-c3ccccc3)nc12)N1CCN(Cc2ccc3c(c2)OCO3)CC1	1.5	-0.9%	-74.5*	-12.5
Nc1nc2ncccc2cc1C(=O)NC1CCCCC1	nt	nt	-19.6	76.9*
COC(=O)c1ccccc1NS(=O)(=O)c1ccc(NC(C)=O)cc1	-3.2	0.4%	15.5	2.8
COc1ccc(-n2cc(CNCCCn3ccnc3)c(-c3ccccc3Cl)n2)cc1	-3.5	-0.5%	?	-2.9
Cc1cccc(NC(=O)c2oc3ccccc3c2NC(=O)c2cc(=O)c3cc(Cl)ccc3o2)c1	nt	nt	nt	5.0
COc1cccc(CNS(=O)(=O)c2cccc(S(=O)(=O)N3CCOCC3)c2)c1	5.3	-0.2%	12.2	7.4
O=Cc1c(Sc2ccccc2)nc2ccccn2c1=O	-10.3	-0.1%	9.5	5.6
CCCCCCCCCCCC1N=C(N)NC(CCCO)=C1C(=O)OC (stereo not given)	nt	nt	5.2	2.3
CSc1ccc(NC(=O)NCCN2CCc3ccccc3C2)cc1	5.9	0.2%	-61.1*	-29.7
CC1CCN(CCCC(=O)c2ccc(F)cc2)CC1	nt	nt	nt	-20.9
COc1ccc(Nc2nc3ccccc3nc2NS(=O)(=O)c2ccc(Cl)cc2)cc1OC	nt	nt	nt	19.8
CCCCNCCCOc1cccc(Cl)c1	11.6	-0.2%	-80.2*	-33.7
CCc1cccc(OCCOCCN2CCCC2)c1	5.2	-0.3%	-71.1*	-3.0
CCOC(=O)N1CCC(NC(=O)c2ccc3c(c2)N(Cc2ccc(Cl)cc2)C(=O)c2ccccc2S3=O)CC1 (stereo not given)	nt	nt	nt	-5.8
Cc1nn(C(=O)c2cccc(Cl)c2)c(C)c1S(=O)(=O)N1CCOCC1	nt	nt	nt	-5.1
Nc1nc(SCC(=O)C23CC4CC(CC(C4)C2)C3)n[nH]1	-76.2*	-0.1%	10.2	2.7
Cc1cccc(C)c1-n1nnnc1C(c1ccnc2ccccc12)N1CCCC1 (stereo not given)	nt	nt	-56.2*	-10.4
Cc1ccc(OCCCCn2cnc3ccccc32)c(C)c1	-20.0	0.0%	-57.0*	1.7
Cn1cnnc1SCC(=O)N1c2ccccc2-c2c(ssc2=S)C1(C)C	-2.2	0.4%	nt	nt
CC1(C(=O)Nc2ccc3c(c2)OCO3)CCN1C(=O)Cc1cccs1 (stereo not given)	nt	nt	-101.5*	-28.0
SMILES	TSHR antagonist	B2AR arrestin	DRD3 antagonist	DRD3 agonist
CCOC(=O)C1CCN(CCCSc2ccc(C)cc2)CC1	nt	nt	-86.7*	-21.2
CCc1cccc(NC(=O)Cn2c3[n+](c4ccc(C(F)(F)F)cc42)CCCCC3)c1	3.9	-1.4%	5.3	-9.6
CCOC(=O)C1CCN(CCC(=O)Nc2ccc(C)cc2)CC1	-3.8	-0.3%	-1.3	-16.5
COc1ccccc1C(=O)NC1CC2CCC(C1)N2Cc1ccccc1 (stereo not given)	-3.9	-1.0%	-95.2*	-16.7
CCOC(=O)c1c(C)oc2ncnc(N3CCN(c4ccccc4F)CC3)c12	nt	nt	nt	-0.2
CC(=O)c1ccc(OC2(C)CCN(Cc3cc4ccccc4[nH]3)C2)cc1 (stereo not given)	nt	nt	-55.0*	-20.4

Source: PubChem BioAssay
